SMN2 splice enh: qHTS Assay for Enhancers of SMN2 Splice Variant Expression | HEK293 SMN2-luciferase splicing reporter, luminescence, 30-36 h | Potency, µM (titrated, usually from 46.1 µM), for the others: top-dose activity change, positive = activation, usual class: activators | actives 2.8% (n = 210,000) | AID 1458, 2008; note: % of control where 0% means no effect; nearly all actives have a fitted effect of over 55% in size
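qHTS luciferase splicing reporter: luminescence rises when SMN2 exon 7 is included in transfected HEK293 cells. Compound exposure lasted 30-36 h at 37C, with 4.5 mM final sodium butyrate as control, followed by a ONE-Glo read.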
ELG1 genotoxic: qHTS screen for small molecules that induce genotoxicity in human embryonic kidney (HEK293T) cells expressing luciferase-tagged ELG1; Potency, µM (series often up to 46 µM), for the others: top-dose activity change, positive = activation, most hits filed as activators; actives 1.3% (n = 330,000); HEK293T ELG1-luciferase reporter, luminescence, 16 h; note: % of control where 0% means no effect; nearly all actives have a fitted effect of over 60% in size
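16 hr compound incubation (37 °C, 5% CO2) of HEK293T cells carrying luciferase-tagged ELG1; luciferase then measured by ONE-Glo luminescence after 30 min at RT.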
Rab9 promoter act: qHTS Assay for Rab9 Promoter Activators; Potency, µM (top dose mostly 9.22 µM), for the others: at the top dose activation, negative = inhibition, actives largely listed as activators; Huh7 Rab9 promoter-luciferase reporter, luminescence, 24 h; actives 2.8% (n = 320,000); AID 485297, 2010; note: % of control where 0% means no effect; nearly all actives have a fitted effect of over 60% in size
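Using Huh7 cells stably transfected with Rab9 promoter–luciferase, compounds were incubated 24 h at 37 °C, 5% CO2; luciferase luminescence was read 10 min after reagent addition.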
NPC1 prom act: qHTS Assay for NPC1 Promoter Activators | Huh7 NPC1 promoter luciferase reporter, 24 h | Potency, µM (doses to about 9.22 µM), for the others: at the highest dose activation, hits mostly activators | actives 2.4% (n = 320,000) | AID 485313, 2010; note: % of control where 0% means no effect; nearly all actives have a fitted effect of over 60% in size
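Huh7 cells stably carrying NPC1 promoter–luciferase, plated in Opti-MEM with 10% FBS for 2 h, were exposed to compound in DMSO for 24 h at 37 °C; luciferase reagent was added for 10 min and luminescence read.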
FLuc modulator: qHTS profiling assay for firefly luciferase inhibitor/activator using purifed enzyme and Km concentrations of substrates (counterscreen for miR-21 project). Luciferin 4-monooxygenase (Photinus pyralis), P08659. purified FLuc, Km substrates, luminescence inhibition. Potency, µM (series often up to 57.5 µM), for inactives: at the top dose activity change, negative = inhibition, usual class: inhibitors. actives 6.9% (n = 360,000). AID 588342, 2011;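 note: plate controls were vehicle for no effect and reference inhibitor for full effect; nearly all actives have a fitted effect of over 55% in size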
Target sequence (P08659 whole entry, looked up): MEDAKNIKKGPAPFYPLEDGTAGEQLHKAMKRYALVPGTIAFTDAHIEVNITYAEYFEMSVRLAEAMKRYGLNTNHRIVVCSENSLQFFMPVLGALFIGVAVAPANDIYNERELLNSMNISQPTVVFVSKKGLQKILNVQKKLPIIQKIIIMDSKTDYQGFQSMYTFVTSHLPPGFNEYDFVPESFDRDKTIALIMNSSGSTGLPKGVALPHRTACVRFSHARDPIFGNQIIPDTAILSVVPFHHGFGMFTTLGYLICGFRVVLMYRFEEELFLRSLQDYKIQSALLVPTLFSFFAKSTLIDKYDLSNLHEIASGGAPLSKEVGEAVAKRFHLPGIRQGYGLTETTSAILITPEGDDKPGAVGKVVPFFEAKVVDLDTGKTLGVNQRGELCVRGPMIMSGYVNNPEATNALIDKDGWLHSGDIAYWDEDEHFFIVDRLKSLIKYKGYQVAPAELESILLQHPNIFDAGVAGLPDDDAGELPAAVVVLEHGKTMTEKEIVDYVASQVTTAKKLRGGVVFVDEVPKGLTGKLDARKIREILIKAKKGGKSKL
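Purified P. pyralis luciferase (10nM final) with 10uM D-luciferin and 10uM ATP (Km levels) in 50mM Tris acetate pH 7.5, 10mM Mg acetate, 0.01% Tween-20, 0.05% BSA; qHTS 6-point titration, ~60 µM downward; luminescence read.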
* = called active by the depositor; [ ] = another dose, or the depositor's remark. Rows were chosen to be rich in hits. Some 7.5% of all compounds tested hit in one or more screens of this group. Calls come from the whole dose curve; as a rule, active = well fitted curve in the direction sought with a large enough effect; inconclusive = small, poorly fitted or top-dose-only effect, or another doubt; inactive = no such curve, though single readings can be large; an effect the other way counts as inactive or inconclusive. Potency is the fitted concentration of half-maximal effect.

Results for NC(=O)c1c(NC(=O)c2ccc([N+](=O)[O-])o2)sc2c1CCCC2 ?
ELG1 genotoxic: 1%; Rab9 promoter act: 11%; NPC1 prom act: 15%; FLuc modulator: -15%

How did COc1nc(N)nc(NC23CC4CC(CC(C4)C2)C3)n1 do in these assays?
SMN2 splice enh: 28%; ELG1 genotoxic: inconclusive; Rab9 promoter act: 5%; NPC1 prom act: 7%; FLuc modulator: 5.4µM*

How did CC(=O)c1sc(NC(=O)C2COc3ccccc3O2)nc1C (stereo not given) do in these assays?
SMN2 splice enh: 3.2µM*; ELG1 genotoxic: inconclusive; Rab9 promoter act: 0.35µM*; NPC1 prom act: 0.45µM*; FLuc modulator: 1.9µM*

How did COc1cccc(/C=C2\NC(=O)NC2=O)c1O do in these assays?
ELG1 genotoxic: inconclusive; Rab9 promoter act: 26%; NPC1 prom act: 29%; FLuc modulator: 7.6µM*

What do the screens show for `Cc1n[nH]c(=O)n1-c1ccc(OCc2ccccc2)cc1`?
ELG1 genotoxic: inconclusive; Rab9 promoter act: 2.8µM*; NPC1 prom act: inconclusive; FLuc modulator: 21µM*

How did COc1ccc2nc(/N=C/c3c(C)[nH]n(-c4ccc(C)cc4)c3=O)sc2c1 do in these assays?
SMN2 splice enh: inconclusive; ELG1 genotoxic: 4%; Rab9 promoter act: 22%; NPC1 prom act: 11%; FLuc modulator: 7.6µM*

How did Clc1ccc(C2=NNC(=NCC3CCCO3)SC2)cc1 (stereo not given) do in these assays?
SMN2 splice enh: 11µM*; ELG1 genotoxic: 20%; Rab9 promoter act: inconclusive; NPC1 prom act: 3.2µM*; FLuc modulator: 12µM*

What do the screens show for `Cc1nc(-c2ccc(NC(=O)c3ccccc3C)cc2)cs1`?
ELG1 genotoxic: 13%; Rab9 promoter act: 1.6µM*; NPC1 prom act: 1.4µM*; FLuc modulator: 3.4µM*

How did Cc1ccc(-n2ncc3c(Nc4ccc(Oc5ccccc5)cc4)ncnc32)cc1 do in these assays?
FLuc modulator: -6%

How did CCCn1cnc2scc(-c3ccc(C)c(C)c3)c2c1=O do in these assays?
ELG1 genotoxic: -5%; Rab9 promoter act: -1%; NPC1 prom act: -1%; FLuc modulator: 6%

Results for C=CCN=C(NC#N)SCC(=O)c1cccc(OC)c1 ?
SMN2 splice enh: inconclusive; ELG1 genotoxic: 6%; Rab9 promoter act: inconclusive; NPC1 prom act: 3.5µM*; FLuc modulator: inconclusive

How did c1ccc(-c2nc3ccccc3[nH]2)cc1 do in these assays?
ELG1 genotoxic: inconclusive; Rab9 promoter act: 1.6µM*; NPC1 prom act: 3.5µM*; FLuc modulator: 7.6µM*

Results for COc1ccc(/C=N/NC(=O)c2cnccn2)cc1O ?
SMN2 splice enh: 13%; ELG1 genotoxic: inconclusive; Rab9 promoter act: -3%; NPC1 prom act: 3%; FLuc modulator: 12µM*

Results for O=S(=O)(c1ccccc1)N1CCN(Cc2cccc(Cl)c2)CC1 ?
SMN2 splice enh: 12%; ELG1 genotoxic: -2%; Rab9 promoter act: -2%; NPC1 prom act: -8%; FLuc modulator: 4%[2.3 µM]

What do the screens show for `Cc1ccc(NC(=S)NNc2ccc([N+](=O)[O-])cc2S(=O)(=O)Nc2ccccc2C(=O)O)cc1C`?
SMN2 splice enh: -6%; ELG1 genotoxic: 1%; Rab9 promoter act: -12%; NPC1 prom act: -8%; FLuc modulator: inconclusive

What do the screens show for `CCCOc1ncnc2c1[nH]c1ccccc12`?
SMN2 splice enh: -60%; ELG1 genotoxic: 0%; Rab9 promoter act: -4%; NPC1 prom act: 19%; FLuc modulator: 17µM*

Results for Cn1c(=O)c2c(nc(N/N=C\c3ccccc3C(=O)O)n2C)n(C)c1=O ?
SMN2 splice enh: -13%[9.22 µM]

Results for CN(C)S(=O)(=O)c1cccc(-c2cn3ccccc3n2)c1 ?
SMN2 splice enh: 1%; ELG1 genotoxic: 2%; Rab9 promoter act: 26%; NPC1 prom act: 14%; FLuc modulator: -11%

Results for O=C(/C=C/c1ccc2c(c1)OCO2)Nc1nc2ccccc2s1 ?
SMN2 splice enh: 3.5µM*; ELG1 genotoxic: 18µM*; Rab9 promoter act: 0.79µM*; NPC1 prom act: 1.6µM*; FLuc modulator: 1.2µM*

What do the screens show for `Cc1ccc(O)c(NC(=O)c2cc(-c3ccccc3Cl)on2)c1`?
ELG1 genotoxic: 16µM*; Rab9 promoter act: inconclusive; NPC1 prom act: inconclusive; FLuc modulator: inconclusive

How did O=c1c2c3c(sc2ncn1/N=C/c1ccncc1)CCCC3 do in these assays?
SMN2 splice enh: 4%; ELG1 genotoxic: -2%; Rab9 promoter act: 0%; NPC1 prom act: 0%; FLuc modulator: inconclusive

Results for COc1ccc2nc(N/C(N)=N/C(=S)Nc3c(C)cccc3C)nc(C)c2c1 ?
SMN2 splice enh: -6%; ELG1 genotoxic: -3%; Rab9 promoter act: -6%; NPC1 prom act: -14%; FLuc modulator: -9%

How did Cc1ccc(/C=N/NC(=O)c2cc(C)oc2C)cc1 do in these assays?
ELG1 genotoxic: inconclusive; Rab9 promoter act: 24%; NPC1 prom act: 12%; FLuc modulator: 4.3µM*

Results for COc1ccc(C(=O)N/C(=C\c2cccc3ccccc23)C(=O)NCCc2c[nH]c3ccccc23)cc1OC ?
SMN2 splice enh: -12%; ELG1 genotoxic: -4%; Rab9 promoter act: -1%; NPC1 prom act: 2%; FLuc modulator: -4%

Results for Cc1ccc(-c2nnn(CC(=O)N3C(C)CCCC3C)n2)cc1 (stereo not given) ?
ELG1 genotoxic: 10%; Rab9 promoter act: 3%; NPC1 prom act: -5%; FLuc modulator: 0%

How did c1cc(CNC23CC4CC(CC(C4)C2)C3)ccn1 do in these assays?
SMN2 splice enh: -11%; ELG1 genotoxic: -2%; Rab9 promoter act: -3%; NPC1 prom act: 0%; FLuc modulator: -10%

How did COCC(=O)N/N=C(\C)CC(=O)NCc1ccco1 do in these assays?
SMN2 splice enh: 2%; ELG1 genotoxic: -6%; Rab9 promoter act: -6%; NPC1 prom act: 0%; FLuc modulator: -2%

What do the screens show for `CN(c1ccccc1)S(=O)(=O)c1cccc(NC(=O)COc2ccccc2)c1`?
ELG1 genotoxic: -10%; Rab9 promoter act: -9%; NPC1 prom act: 2%

How did CNC(=S)N/N=C/c1ccccc1OCC(=O)O do in these assays?
ELG1 genotoxic: 2%; Rab9 promoter act: -5%; NPC1 prom act: -7%; FLuc modulator: -18%

How did COc1cc(NS(=O)(=O)c2cc3c(cc2C)n(C)c(=O)c(=O)n3C)cc(OC)c1 do in these assays?
FLuc modulator: 0%
